Most compounds without a hit are left out; they make up all but 2.6% or so of the library.
Cruzain noTriton = cruzain (T. cruzi) inhibition without detergent | AID 1476 | purified cruzain, Z-FR-AMC fluorescence, no detergent | P25779 | 2.3% of 200,000 active | Potency, µM, for inactives: max response, negative = inhibition, most hits filed as inhibitors;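 note: plate controls were enzyme without inhibitor for no effect and buffer without enzyme for full effect; nearly all actives have a fitted effect of over 40% in size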
Target sequence (P25779 123-467 limits assumed): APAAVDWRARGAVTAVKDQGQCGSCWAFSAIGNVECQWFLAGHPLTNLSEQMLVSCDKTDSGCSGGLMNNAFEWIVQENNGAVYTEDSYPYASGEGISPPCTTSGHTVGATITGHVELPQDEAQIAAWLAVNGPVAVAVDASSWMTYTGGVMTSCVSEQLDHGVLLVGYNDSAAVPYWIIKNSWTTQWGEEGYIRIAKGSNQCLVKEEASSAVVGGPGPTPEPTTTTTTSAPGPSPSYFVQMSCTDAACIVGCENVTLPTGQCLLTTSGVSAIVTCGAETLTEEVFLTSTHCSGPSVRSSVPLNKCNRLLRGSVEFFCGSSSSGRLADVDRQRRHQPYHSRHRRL
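Detergent-free condition (0.00005% Triton X-100) in acetate buffer pH 5.5 with DTT. 1.5 nM enzyme and compound were pre-mixed 15 min, then 2 uM Z-FR-AMC substrate added; reaction progress from fluorescence change between first and third reads (60 s).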
Cruzain Triton = inhibitors of Trypanosoma cruzi cruzain with detergent; P25779; purified cruzain, Z-FR-AMC fluorescence, 0.01% Triton; Potency, µM, for inactives: max response, negative = inhibition, usual class: inhibitors; 0.43% of 200,000 active;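 note: plate controls were neutral wells for no effect and buffer without enzyme for full effect; nearly all actives have a fitted effect of over 40% in size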
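Z-FR-AMC hydrolysis (2 uM substrate) by cruzain (1.5 nM) monitored kinetically at ex 360/em 450 nm after 15 min room-temperature compound exposure; 0.01% Triton X-100, pH 5.5, 5 mM DTT.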
* marks the source's active call; other numbers are inactive results; ? = inconclusive. Calls come from the whole dose curve; as a rule, active = well fitted curve in the direction sought with a large enough effect; inconclusive = small, poorly fitted or top-dose-only effect, or another doubt; inactive = no such curve, though single readings can be large; an effect the other way counts as inactive or inconclusive. Potency is the fitted concentration of half-maximal effect.

SMILES | Cruzain noTriton | Cruzain Triton
O=C(N/N=C\c1cn(-c2ccccc2)nc1-c1ccccc1)c1ccc(Br)o1 | 25µM* | 2%
Cc1ccccc1CCNC(=O)c1ccc(Cn2c(=O)c3cccn3c3cccnc32)cc1 | -1% | -2%
CCCNC(=O)C1CCC(Cn2c(=O)c3sccc3n(CC(=O)N(CC)CC)c2=O)CC1 (stereo not drawn) | 12% | 3%
c1ccc(C2c3c(ccc4ccccc34)Oc3ncn4nc(-c5ccco5)nc4c32)cc1 (stereo not drawn) | 3.2µM* | -6%
Cc1cccc(-c2cc(C(=O)Nc3ccc4c(c3)OCCO4)c3ccccc3n2)c1 | 32µM* | 2%
O=C(Nc1ccc(N2CCCC2)cc1)c1cccc(-c2cc3ccccc3oc2=O)c1 | 4µM* | -16%
COc1cccc2cc(/C(C)=N/Nc3nc(-c4cc(C)ccc4C)cs3)c(=O)oc12 | 5µM* | -16%
Cc1ccc2cc(C#N)c(SCC(=O)NCc3ccco3)nc2c1 | ? | -6%
O=C(O)CCC(=O)NNC(=O)CCCOc1ccc(Cl)cc1Cl | -9% | 2%
COc1ccc(OCCCn2cc(/C=C3/C(=N)N4C=C(C)SC4=NC3=O)c3ccccc32)cc1 | 25µM* | -3%
CC(=O)c1ccc(NC(=O)CSc2nc(-c3ccc(C)cc3)nc3c2c(=O)n(C)c(=O)n3C)cc1 | -12% | 4%
O=[N+]([O-])c1ccc(OC/C=C2\Oc3ccc([N+](=O)[O-])cc3C2N2CCOCC2)cc1 (stereo not drawn) | -2% | -9%
Cc1ccccc1OCC(=O)Nc1ccccc1C(=O)OCc1cc(=O)n2c(C)csc2n1 | 10% | -1%
COc1ccc2nc(NC(=O)Cc3cccs3)sc2c1 | -13% | 0%
COc1ccc2cc3cc(C(=O)NCc4ccccn4)oc3nc2c1 | ? | 32µM*
Cc1ccc2nc(-c3ccc(NC(=O)CN4C(=O)c5ccccc5C4=O)cc3)sc2c1 | -10% | 0%
COc1ccccc1N1CCN(S(=O)(=O)CCNC(=O)C(c2ccccc2)c2ccccc2)CC1 | ? | -4%
COc1ccc(-c2sc(NC(=O)c3ccc(C)cc3)nc2-c2ccc([N+](=O)[O-])cc2)cc1 | 4µM* | -5%
OCCN1CC(O)C(O)C(O)C1CO (stereo not drawn) | 7% | 0%
COc1ccc(NC(=O)c2cc(C)nc3ccccc23)cc1S(=O)(=O)Nc1ccccc1Cl | ? | -7%
O=C(NCc1ccc(-c2nc3ccccc3s2)cc1)c1ccc(Br)o1 | ? | 1%
Cc1ccc(C(=O)COC(=O)CNC(=O)COc2ccccc2C)cc1C | ? | 16µM*
CC(Sc1nc2c([nH]c3ccccc32)c(=O)n1-c1ccccc1)c1ccccc1 (stereo not drawn) | 7.9µM* | -2%
CCN(CC)C(=O)CSc1nc2ccccc2c(=O)n1-c1cccc(OC)c1 | -1% | -2%
O=c1[nH]cnc2scc(-c3cccs3)c12 | 4% | -2%
SMILES | Cruzain noTriton | Cruzain Triton
Cc1cccc(N2CCN(S(=O)(=O)c3ccc(F)c(C(=O)Nc4cccc(Cl)c4C)c3)CC2C)c1 (stereo not drawn) | 13µM* | 1%
Cc1ccc(C)c(NC(=O)CSc2nnc([C@@H](N)Cc3c[nH]c4ccccc34)o2)c1 | 25µM* | ?
COCCNc1ccnc(-c2ccccc2CN(C)C)n1 | -1% | 0%
COc1ccc(-c2cc(-c3ccccc3)nc(SCC(=O)Nc3ccccc3F)c2C#N)cc1 | -6% | 1%
NC(=O)CC[C@H](NC(=O)c1ccc(F)cc1)C(=O)OCC(=O)Nc1c(F)c(F)c(F)c(F)c1F | 13µM* | 28µM*
O=c1c2sccc2n(Cc2cc(=O)n3cc(Cl)ccc3n2)c(=O)n1-c1ccccc1 | -9% | -10%
Nc1cccc(C(=O)OCC(=O)c2ccccc2)c1 | -3% | -2%
COC(=O)c1cccc(C23CC4(C2)[C@H](CN(Cc2ccc(-c5ccccc5)cc2)[C@@H]4c2ccccc2)C3c2ccc(Cl)nc2)c1 (stereo partly drawn) | 7.9µM* | 2%
O=C(Nc1nc(-c2cccs2)cs1)c1cc2ccccc2oc1=O | -1% | 0%
CC(C)(C)NC(=O)C(c1ccc(I)cc1)N(CCN1CCOCC1)C(=O)CCCNC(=O)c1ccccc1 (stereo not drawn) | -7% | -5%
CC(C)(C)c1ccc(C(=O)NC(=S)Nc2sc3c(c2C#N)CCC3)cc1 | 10µM* | -4%
NC(=S)N/N=C/C=C/c1ccccc1 | 16µM* | 25µM*
O=C(CC1C(=O)N(c2ccccc2)C(=O)N1CCC1=CCCCC1)Nc1ccc(F)cc1 (stereo not drawn) | -6% | -6%
COc1ccc(NC(=O)CSc2nc3c(c(=O)n2-c2ccccc2OC)SCC3)cc1 | -8% | -3%
CCOc1ccc(CC(=O)NCc2ccc3c(c2)CCN3C(=O)c2ccccc2)cc1OCC | 10% | 4%
O=C(COC(=O)CNC(=O)c1ccccc1)Nc1nc(-c2ccccc2)cs1 | ? | 25µM*
Cc1csc(NC(=O)CSc2nnc(NC(=O)COc3ccccc3)s2)n1 | 7.9µM* | 2%
Cc1nc(C(=O)Nc2cccc(Cl)c2Cl)nn1-c1cc(OC(C)C)c(Cl)cc1Cl | ? | -2%
COc1cccc(CNC(=O)CC(c2ccc(C)cc2)N2Cc3ccccc3C2=O)c1 (stereo not drawn) | -11% | -4%
COc1ccc2cc3cc(C(=O)NCc4ccco4)oc3nc2c1 | 6% | -8%
O=C(Nc1cccc(Cl)c1)Nc1cccc(Cl)c1 | 2% | -11%
CC(SC1=NCCS1)C(=O)Nc1nnc(-c2ccc(Cl)cc2)s1 (stereo not drawn) | -16% | -8%

Assay outcomes deposited in PubChem BioAssay by National Center for Advancing Translational Sciences (NCATS).
